Bioassay records (PubChem)
Only some compounds are listed: those with a hit (about 3% of all), similar ones and a draw of the others.
SENP8 block-1 – blocks human SENP8 cleavage of Nedd8 substrate; inhibition, % at 20 µM; AID 602440; recombinant SENP8, Nedd8 substrate fluorescence; 360,000 tested, 0.64% active; in the data active = inhibition mostly above about 40%, no sharp cut-off; inactive = mostly below about 27%
PPC-1+TRAIL kill – compounds killing PPC-1 cancer cells with TRAIL present (potentiator screen, no TRAIL-free arm); cell killing (% activity), % at 4 µM or 5 µM; AID 1443; 220,000 tested, 0.41% active; PPC-1 cells + TRAIL, ATPLite viability luminescence;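 active = cell killing above 50% in the first pass at 4 µM, then a duplicate retest at 5 µM averaging 50% or more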;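 also: plate controls were cells with TRAIL plus DMSO for no effect and medium-only wells lacking cells for full effect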
SENP6 block – blocks the human protease SENP6; Q9GZR1; 330,000 tested, 1.8% active; inhibition, % at 10 µM; Recombinant SENP6 catalytic domain, aminoluciferin luminescence; AID 2599;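 active = inhibition above about 50% at the single tested dose, limit read from the data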;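 also: plate controls were DMSO wells with enzyme for no effect and DMSO wells lacking enzyme for full effect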
SENP8 block-2 – inhibitors of human SENP8 protease; purified SENP8, Z-RLRGG-aminoluciferin cleavage, luminescence; 330,000 tested, 1.2% active; inhibition, % at 10 µM; AID 2540; in the data active = inhibition above about 50%
SENP7 inh – inhibitors of human SENP7 protease | inhibition, % at 5 µM | 330,000 tested, 1.5% active | recombinant SENP7, Z-RLRGG-aminoluciferin luminescence, 40 min | Q9BQF6 | AID 434973;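 active = inhibition above about 50% at the single test dose, limit read from the data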;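 also: plate controls were DMSO with enzyme for no effect and no enzyme buffer wells for full effect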
Target sequence (Q9BQF6 706-1050 limits assumed): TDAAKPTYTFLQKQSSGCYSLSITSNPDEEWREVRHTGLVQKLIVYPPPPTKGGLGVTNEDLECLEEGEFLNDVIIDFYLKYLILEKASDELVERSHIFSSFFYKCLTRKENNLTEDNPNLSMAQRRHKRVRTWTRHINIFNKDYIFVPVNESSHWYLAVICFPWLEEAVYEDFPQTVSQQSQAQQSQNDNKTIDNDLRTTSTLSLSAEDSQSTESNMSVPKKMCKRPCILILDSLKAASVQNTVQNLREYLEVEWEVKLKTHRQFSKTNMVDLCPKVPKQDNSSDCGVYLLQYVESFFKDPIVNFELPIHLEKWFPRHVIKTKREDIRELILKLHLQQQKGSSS
TRAIL sens C8 – caspase-8 TRAIL sensitization. NB7+C8 cells + TRAIL, ATPlite viability luminescence. inhibition (viability loss, TRAIL sensitization), % at 10 µM. 360,000 tested, 1% active. AID 624354;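 active = compounds causing at least 50% loss of cell viability in the single-dose screen, relative to plate controls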
SENP8 conf – SENP8 (human) inhibition, single concentration confirmation. shares compounds with SENP8 block-1. purified SENP8, Nedd8-AMC/pro-Nedd8 cleavage fluorescence, 30 min. inhibition, % at 25 µM. 1,400 tested, 15% active. AID 624319; in the data active = inhibition mostly above about 39%, no sharp cut-off; inactive = mostly below about 34%
Numbers without * were called inactive; i = inactive; nt = not tested or not shown.

SMILES	SENP8 block-1	PPC-1+TRAIL kill	SENP6 block	SENP8 block-2	SENP7 inh	TRAIL sens C8	SENP8 conf
O=C1CC(N2CCOCC2)=NN1c1ccc([N+](=O)[O-])cc1	76*	4	29	16	22	13	46*
CCC(C)C(NC(N)=O)C(=O)Nc1ccc(OCc2ccccc2)cc1 (centres undefined)	49*	3	0	2	8	-23	20
COc1ccc(OC)c(CCNC(=O)CCC(=O)N2CCOc3ccc(C)cc32)c1	-6	nt	-22	-2	1	-1	nt
CN(C)c1ccc(C(=O)Nc2cccc(S(=O)(=O)NC3=NCCCCC3)c2)cc1	-91	nt	-29	-5	4	27	nt
Cn1cc([N+](=O)[O-])c(C(=O)NC2CCCC2)n1	-4	nt	30	4	2	2	nt
CNc1ccc(/C=C/C(=O)c2cccc3ccccc23)cc1[N+](=O)[O-]	47*	3	-12	8	3	10	13
COC(=O)CCCC1=CC2=CC(=O)C(C)(OC(=O)c3cccs3)C(=O)C2=CN1CCc1ccccn1 (centres undefined)	40*	3	8	-5	-8	2	60*
COCCn1cnc2c1c(=O)n(CC(=O)NCC(F)(F)F)c(=O)n2Cc1ccccc1	9	nt	-15	-11	-5	-1	nt
CCCN1CCN(C(=O)c2ccccc2-c2nc3ccccc3s2)CC1	-4	-6	0	-2	-7	-12	nt
Cc1ccccc1Nc1cccc2nonc12	45*	14	1	-6	2	3	34
COc1ccccc1S(=O)(=O)Cc1ccc(C(=O)NCCCN2CCN(c3ccc(F)cc3)CC2)o1	6	nt	5	-16	10	-2	nt
Cc1cc2ccccn2c1C(=O)c1ccccc1F	41*	nt	-12	6	-1	16	-5
O=C(O)c1ccc(Cl)c(S(=O)(=O)NCc2ccco2)c1	43*	-14	-10	-13	4	-6	-8
Cc1ccc(O)c(N=Cc2sc3ccccc3c2Cl)c1	8	24	30	1	1	-6	nt
C[C@@H]1CN([C@@H](C)CO)C(=O)c2cc(C3=CCCCC3)cnc2O[C@H]1CN(C)C(=O)Nc1cccc(F)c1	-9	nt	nt	nt	nt	4	nt
C=CCC(C(=O)OC)(C(=O)OC)c1ccc([N+](=O)[O-])cc1[N+](=O)[O-]	42*	5	18	0	3	5	11
NC(=O)C1(N2CCCCC2)CCN(C(=S)Nc2cc(F)cc(F)c2)CC1	10	2	-1	3	3	-5	nt
O=C(c1cc([N+](=O)[O-])ccc1Cl)N1CCN(Cc2ccc3c(c2)OCO3)CC1	19	8	-9	1	5	-3	nt
O=C(Cn1c(=O)n(CCC(=O)N2CCc3ccccc3C2)c(=O)c2ccccc21)NCC1CCCO1 (centres undefined)	62*	5	nt	nt	nt	-12	16
O=C(Nc1cccc([N+](=O)[O-])c1)c1ccc(CSc2ccccc2)cc1	9	11	-4	5	14	15	nt
Cc1c(Cl)cccc1NC(=S)NCCc1ccccn1	47*	5	-21	5	2	-2	16
CC(=O)Nc1ccc(CNc2nc(NC(C)C)nc3cc(-c4ccccc4)sc23)cc1	-332	nt	nt	nt	nt	31	nt
COc1ccc(N/C=C/C(=O)c2ccc(C)cc2)c([N+](=O)[O-])c1	44*	nt	12	12	31	42	12
CSc1ccccc1C(=O)Nc1nc2ccccc2[nH]1	26	11	-35	-14	-17	13	nt
O=S(=O)(c1ccccc1S(=O)(=O)N1CCCCC1)N1CCCCC1	12	14	6	9	-3	-1	nt
CN(C)c1ccc(NC(=O)CSc2nc3c(c(=O)[nH]2)CCCC3)cc1	45*	-7	13	4	3	7	18
CNc1cncc(-c2cc(OC)c(OC)c(OC)c2)n1	i	nt	nt	nt	nt	1	nt
CC(C)(C)OC(=O)NCc1ccc(CNC(=O)c2nc[nH]c2C(=O)NCc2ccc(CNC(=O)OC(C)(C)C)cc2)cc1	15	nt	-13	-11	-7	26	nt
CC1(C)OC(c2ccccc2)=C/C(=C/C=N/NC(=O)c2ccncc2)O1	41*	8	-14	0	-5	4	24
COCCCNC(=O)Cc1c(C)c2c(cc(C)c3c(C(C)(C)C)coc32)oc1=O	-290	nt	-4	-19	-4	26	nt
